# From PubChem BioAssay (NCI)
# “And” between values parts separate entries of the source, which are not always exact repeats. Identical values can stand only once. This is part of a sample that, as a whole, favours compounds with a hit. Of some 83,000 tested, about 20% had one in any assay.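 Interpretation: 100, growth as untreated; towards 0, rising growth inhibition; 0, no net growth; 0 to -100, cell death. Compounds scoring below 10 were considered active.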 A number with no mark means an inactive call. The source made the active and inactive calls.
# System: MDA-MB-468 breast
# Assay: NCI-60 one-dose screen, 48 h (100 = growth as untreated, 0 = no growth, -100 = all killed)
# Conditions: 10 µM unless noted
row,Compound,growth
1,c1ccn2nnnc2c1,107%
2,CCCCCCCCCCCCc1ccc(C(=O)/C=C/C(=O)O)cc1,-9.53% (active)
3,O=C(NCc1ncc[nH]1)c1ccc(-c2nc3ccc4[nH]ncc4c3c3c2CCCC3)cc1,-47.1% (active)
4,O=C1CCCCN1CCCCC#Cc1cccc(C#Cc2cccnc2)c1,73.8%
5,Cn1nc(CC#N)c2c(=N)n(N)cnc21,106%
6,O=C(NNC(=S)Nc1ccccc1)c1ccc(Nc2ncnc3c2cnn3-c2cccc(Br)c2)cc1,101%
7,CC1=C(SCCC(=O)OC(C[Se]C2=C(C)C(=O)c3ccccc3C2=O)C(=O)NCCCCCC(=O)OCc2ccccc2)C(=O)c2ccccc2C1=O (stereo not given),30.5%
8,C=C(C)[C@@H]1CC[C@]2(C(=O)ON)CC[C@]3(C)[C@H](CC[C@@H]4[C@@]5(C)C/C(=C/c6ccc(Br)cc6)C(=O)C(C)(C)[C@@H]5CC[C@]43C)[C@@H]12,73.2%
9,Cc1[nH]c(-c2nc3ccccc3[nH]2)c(C)c1C(=O)NNc1ccc(Cl)cc1,84.8%
10,c1cc[c]([Bi]([c]2ccccc2)[c]2ccccc2)cc1,84.7%
11,NC(Cc1c[nH]c2ccccc12)C(=O)O (stereo not given),110% and 112%
12,Oc1c(Cl)cc(Cl)cc1C(c1cc(Cl)cc(Cl)c1O)C(Cl)(Cl)Cl,-30.5% (active)
13,O=C(c1ccccc1)c1cc2ccccc2oc1=O,97.3%
14,NC(N)=N/N=C/CO,107%
15,CCOC(=O)c1c[nH]c2cc(OCC3CC3)c(OCC3CC3)cc2c1=O,107%
